Source: PMC7862700, “An all-to-all approach to the identification of sequence-specific readers for epigenetic DNA modifications on cytosine”

How the values were obtained:
Test in all cases: DAPPL (digital affinity profiling via proximity ligation, sequencing); 10 mM Tris-HCl pH 7.5, 50 mM NaCl, 1 mM DTT, 4% glycerol, room temperature, 30 min; GST-TFs on glutathione beads, 16-mer random dsDNA library, 0.1% formaldehyde crosslink after washing; high values mean tight binding
FEV = target: T1, FEV (Homo sapiens, UniProt Q99581 1-238); conditions: protein: recombinant; tags: N-terminal GST; dsDNA, one strand shown
T1 sequence: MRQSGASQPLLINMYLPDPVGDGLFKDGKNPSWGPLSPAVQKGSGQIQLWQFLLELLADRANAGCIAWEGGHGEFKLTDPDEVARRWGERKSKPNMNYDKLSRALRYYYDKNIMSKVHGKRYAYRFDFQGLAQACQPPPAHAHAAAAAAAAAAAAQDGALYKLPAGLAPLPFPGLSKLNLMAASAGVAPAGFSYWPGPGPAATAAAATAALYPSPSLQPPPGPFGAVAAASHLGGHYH
Summary of the method: (§1)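 Pools of DNA-barcoded human transcription factors, expressed in yeast as GST fusions on glutathione beads and combined with a tag-only sample, were incubated with 200 nmole of a 16-mer random double-stranded DNA library. Incubation took 30 min at room temperature in Tris/NaCl/DTT/glycerol buffer and was followed by washing, 0.1% formaldehyde crosslinking, proximity ligation (BsaI/T4 ligase, 1 h, 37 °C), PCR amplification and sequencing on an Illumina NextSeq500. Binding signal is the ratio of a hexamer's read frequency for a factor to its frequency for the tag-only sample.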

ETV5 = ETV5 (Homo sapiens, UniProt P41161 1-510); conditions: protein: recombinant; tags: N-terminal GST; dsDNA, one strand shown
Summary of the method: as §1

HSF1 = HSF1 (Homo sapiens, UniProt Q00613 1-529); conditions: protein: recombinant; tags: N-terminal GST; chain copies: 3; dsDNA, one strand shown
Summary of the method: as §1

SPIC = target: T2, SPIC (Homo sapiens, UniProt Q8N5J4 1-248); conditions: protein: recombinant; tags: N-terminal GST; dsDNA, one strand shown
T2 sequence: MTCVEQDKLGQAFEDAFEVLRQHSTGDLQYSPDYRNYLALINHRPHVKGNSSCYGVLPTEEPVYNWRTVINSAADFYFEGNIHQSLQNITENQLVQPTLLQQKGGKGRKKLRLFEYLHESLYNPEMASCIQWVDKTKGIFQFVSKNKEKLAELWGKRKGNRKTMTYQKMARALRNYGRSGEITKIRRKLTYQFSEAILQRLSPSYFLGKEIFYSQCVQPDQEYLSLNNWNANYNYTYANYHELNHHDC
Summary of the method: as §1

ELF4 = ELF4 (Homo sapiens, UniProt Q99607 1-663); conditions: protein: recombinant; tags: N-terminal GST; dsDNA, one strand shown
Summary of the method: as §1

ELK4 = target: T3, ELK4 (Homo sapiens, UniProt P28324-2 1-405); conditions: protein: recombinant; tags: N-terminal GST; dsDNA, one strand shown
T3 sequence: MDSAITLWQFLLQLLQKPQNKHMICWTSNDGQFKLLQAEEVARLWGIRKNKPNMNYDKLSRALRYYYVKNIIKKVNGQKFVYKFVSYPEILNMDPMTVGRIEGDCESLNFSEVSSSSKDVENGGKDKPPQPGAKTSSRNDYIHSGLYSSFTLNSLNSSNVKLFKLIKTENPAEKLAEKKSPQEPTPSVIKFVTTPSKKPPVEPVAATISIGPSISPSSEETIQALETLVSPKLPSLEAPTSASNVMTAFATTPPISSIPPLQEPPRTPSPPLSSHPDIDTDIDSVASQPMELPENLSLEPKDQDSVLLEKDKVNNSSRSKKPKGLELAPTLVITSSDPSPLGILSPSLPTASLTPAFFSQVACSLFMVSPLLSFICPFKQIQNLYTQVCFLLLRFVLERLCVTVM
Summary of the method: as §1

ETV2 = target: T4, ETV2 (Homo sapiens, UniProt O00321 1-342); conditions: protein: recombinant; tags: N-terminal GST; dsDNA, one strand shown
T4 sequence: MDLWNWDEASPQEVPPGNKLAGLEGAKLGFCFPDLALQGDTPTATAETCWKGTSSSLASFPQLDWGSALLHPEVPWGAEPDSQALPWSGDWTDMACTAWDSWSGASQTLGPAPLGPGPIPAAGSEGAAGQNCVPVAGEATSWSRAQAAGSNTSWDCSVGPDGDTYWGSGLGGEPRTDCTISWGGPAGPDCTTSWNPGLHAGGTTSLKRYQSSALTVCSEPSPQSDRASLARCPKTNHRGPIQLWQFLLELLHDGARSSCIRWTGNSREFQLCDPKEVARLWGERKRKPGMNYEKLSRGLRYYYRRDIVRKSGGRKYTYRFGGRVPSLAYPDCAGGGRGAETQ
Summary of the method: as §1

ELF3 = target: T5, ELF3 (Homo sapiens, UniProt P78545 1-371); conditions: protein: recombinant; tags: N-terminal GST; dsDNA, one strand shown
T5 sequence: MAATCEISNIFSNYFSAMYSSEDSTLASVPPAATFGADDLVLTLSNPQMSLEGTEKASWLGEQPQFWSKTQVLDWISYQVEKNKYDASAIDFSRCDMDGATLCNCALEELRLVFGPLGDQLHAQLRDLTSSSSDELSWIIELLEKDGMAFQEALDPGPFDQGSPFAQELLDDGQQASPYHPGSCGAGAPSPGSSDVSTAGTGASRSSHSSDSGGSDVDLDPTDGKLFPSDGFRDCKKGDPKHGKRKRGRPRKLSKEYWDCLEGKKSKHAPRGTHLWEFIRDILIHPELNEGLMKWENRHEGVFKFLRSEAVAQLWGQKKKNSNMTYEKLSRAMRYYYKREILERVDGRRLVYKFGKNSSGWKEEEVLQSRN
Summary of the method: as §1

CRX = CRX (Homo sapiens, UniProt O43186 1-299); conditions: protein: recombinant; tags: N-terminal GST; dsDNA, one strand shown
Summary of the method: as §1

ETV1 = ETV1 (Homo sapiens, UniProt P50549 1-477); conditions: protein: recombinant; tags: N-terminal GST; dsDNA, one strand shown
Summary of the method: as §1

ERF = target: T6, ERF (Homo sapiens, UniProt P50548 1-548); conditions: protein: recombinant; tags: N-terminal GST; dsDNA, one strand shown
T6 sequence: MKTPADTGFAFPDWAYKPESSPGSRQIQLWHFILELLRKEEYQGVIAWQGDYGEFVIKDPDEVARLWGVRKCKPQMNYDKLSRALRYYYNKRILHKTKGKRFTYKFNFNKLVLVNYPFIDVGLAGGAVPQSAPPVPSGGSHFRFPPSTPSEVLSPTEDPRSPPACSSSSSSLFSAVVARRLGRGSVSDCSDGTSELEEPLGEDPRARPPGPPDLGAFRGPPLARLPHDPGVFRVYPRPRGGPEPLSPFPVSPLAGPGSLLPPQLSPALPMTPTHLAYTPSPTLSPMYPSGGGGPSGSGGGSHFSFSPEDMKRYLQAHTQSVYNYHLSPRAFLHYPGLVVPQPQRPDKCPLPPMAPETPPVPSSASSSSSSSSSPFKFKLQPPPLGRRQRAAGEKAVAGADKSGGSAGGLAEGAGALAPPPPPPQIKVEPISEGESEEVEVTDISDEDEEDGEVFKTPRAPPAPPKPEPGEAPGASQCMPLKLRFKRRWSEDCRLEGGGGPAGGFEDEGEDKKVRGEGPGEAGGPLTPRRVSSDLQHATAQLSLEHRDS
Summary of the method: as §1

ETV3L = target: T7, ETV3L (Homo sapiens, UniProt Q6ZN32 1-361); conditions: protein: recombinant; tags: N-terminal GST; dsDNA, one strand shown
T7 sequence: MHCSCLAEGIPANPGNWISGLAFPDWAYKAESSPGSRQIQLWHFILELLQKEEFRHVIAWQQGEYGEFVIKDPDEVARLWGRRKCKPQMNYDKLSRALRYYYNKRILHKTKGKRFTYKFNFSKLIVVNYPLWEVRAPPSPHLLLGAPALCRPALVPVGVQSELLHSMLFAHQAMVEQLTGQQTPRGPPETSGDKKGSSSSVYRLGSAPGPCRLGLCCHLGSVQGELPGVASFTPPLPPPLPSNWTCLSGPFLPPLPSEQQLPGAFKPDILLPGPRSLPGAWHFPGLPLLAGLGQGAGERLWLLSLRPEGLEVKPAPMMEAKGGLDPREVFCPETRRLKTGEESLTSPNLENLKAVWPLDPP
Summary of the method: as §1

ETS2 = target: T8, ETS2 (Homo sapiens, UniProt P15036 1-469); conditions: protein: recombinant; tags: N-terminal GST; dsDNA, one strand shown
T8 sequence: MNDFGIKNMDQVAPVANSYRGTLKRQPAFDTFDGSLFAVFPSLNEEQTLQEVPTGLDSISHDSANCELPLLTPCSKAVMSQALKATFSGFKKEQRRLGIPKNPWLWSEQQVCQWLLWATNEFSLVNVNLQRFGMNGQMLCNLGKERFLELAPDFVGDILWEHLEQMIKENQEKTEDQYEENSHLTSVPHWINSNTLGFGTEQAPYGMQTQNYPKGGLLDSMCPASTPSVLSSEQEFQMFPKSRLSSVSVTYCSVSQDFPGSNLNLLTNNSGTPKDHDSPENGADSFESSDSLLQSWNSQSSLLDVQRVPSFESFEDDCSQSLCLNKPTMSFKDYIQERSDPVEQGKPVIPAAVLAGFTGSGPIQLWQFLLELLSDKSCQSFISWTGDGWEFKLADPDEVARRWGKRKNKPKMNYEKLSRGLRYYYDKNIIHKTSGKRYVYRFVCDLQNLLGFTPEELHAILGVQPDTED
Summary of the method: as §1

SPDEF = target: T9, SPDEF (Homo sapiens, UniProt O95238 1-335); conditions: protein: recombinant; tags: N-terminal GST; dsDNA, one strand shown
T9 sequence: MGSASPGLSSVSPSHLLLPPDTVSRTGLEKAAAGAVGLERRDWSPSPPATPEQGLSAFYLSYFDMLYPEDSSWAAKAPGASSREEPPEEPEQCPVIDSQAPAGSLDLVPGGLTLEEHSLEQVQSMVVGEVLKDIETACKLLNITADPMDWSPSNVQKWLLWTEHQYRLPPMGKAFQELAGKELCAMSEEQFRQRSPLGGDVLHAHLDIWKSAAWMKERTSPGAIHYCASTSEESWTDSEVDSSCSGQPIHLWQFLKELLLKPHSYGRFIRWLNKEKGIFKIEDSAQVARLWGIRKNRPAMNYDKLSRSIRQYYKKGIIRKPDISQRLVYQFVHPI
Summary of the method: as §1

ETV7 = target: T10, ETV7 (Homo sapiens, UniProt Q9Y603 1-341); conditions: protein: recombinant; tags: N-terminal GST; dsDNA, one strand shown
T10 sequence: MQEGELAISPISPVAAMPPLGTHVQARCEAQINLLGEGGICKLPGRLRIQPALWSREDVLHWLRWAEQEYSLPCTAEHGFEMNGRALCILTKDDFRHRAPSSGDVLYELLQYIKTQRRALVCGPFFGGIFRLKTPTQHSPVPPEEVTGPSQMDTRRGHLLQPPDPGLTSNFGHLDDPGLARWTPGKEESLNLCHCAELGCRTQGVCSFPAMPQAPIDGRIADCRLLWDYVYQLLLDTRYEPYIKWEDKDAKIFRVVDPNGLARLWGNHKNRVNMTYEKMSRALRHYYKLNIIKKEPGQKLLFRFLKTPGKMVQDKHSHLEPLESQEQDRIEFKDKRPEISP
Summary of the method: as §1

ELF5 = target: T11, ELF5 (Homo sapiens, UniProt Q9UKW6-2 1-255); conditions: protein: recombinant; tags: N-terminal GST; dsDNA, one strand shown
T11 sequence: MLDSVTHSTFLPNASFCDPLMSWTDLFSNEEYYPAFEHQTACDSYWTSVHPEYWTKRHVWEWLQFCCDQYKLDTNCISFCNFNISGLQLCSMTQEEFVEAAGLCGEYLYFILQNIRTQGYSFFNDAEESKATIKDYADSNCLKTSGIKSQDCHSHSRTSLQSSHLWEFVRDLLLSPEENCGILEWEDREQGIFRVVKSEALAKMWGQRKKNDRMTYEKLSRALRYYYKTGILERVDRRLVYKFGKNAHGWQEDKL
Summary of the method: as §1

ETV3 = target: T12, ETV3 (Homo sapiens, UniProt P41162-2 1-143); conditions: protein: recombinant; tags: N-terminal GST; dsDNA, one strand shown
T12 sequence: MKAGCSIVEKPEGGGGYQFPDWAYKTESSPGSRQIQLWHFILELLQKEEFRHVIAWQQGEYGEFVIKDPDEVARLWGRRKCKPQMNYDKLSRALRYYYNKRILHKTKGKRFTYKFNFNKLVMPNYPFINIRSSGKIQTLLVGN
Summary of the method: as §1

ETV6 = ETV6 (Homo sapiens, UniProt P41212 1-452); conditions: protein: recombinant; tags: N-terminal GST; dsDNA, one strand shown
Summary of the method: as §1

ETV6, sequence (P41212 whole entry): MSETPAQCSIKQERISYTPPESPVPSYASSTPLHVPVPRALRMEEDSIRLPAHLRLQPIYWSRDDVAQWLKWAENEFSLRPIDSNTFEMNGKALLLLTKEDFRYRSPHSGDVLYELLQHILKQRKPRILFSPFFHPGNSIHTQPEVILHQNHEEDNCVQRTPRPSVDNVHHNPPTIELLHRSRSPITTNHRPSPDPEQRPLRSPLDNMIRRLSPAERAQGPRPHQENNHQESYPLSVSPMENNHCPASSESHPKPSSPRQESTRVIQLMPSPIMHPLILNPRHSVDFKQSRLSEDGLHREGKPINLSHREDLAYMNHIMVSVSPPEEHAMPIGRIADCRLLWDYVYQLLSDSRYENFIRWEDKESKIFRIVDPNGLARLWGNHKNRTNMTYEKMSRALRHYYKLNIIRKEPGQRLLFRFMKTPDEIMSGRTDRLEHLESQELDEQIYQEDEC
CRX, sequence (O43186 whole entry): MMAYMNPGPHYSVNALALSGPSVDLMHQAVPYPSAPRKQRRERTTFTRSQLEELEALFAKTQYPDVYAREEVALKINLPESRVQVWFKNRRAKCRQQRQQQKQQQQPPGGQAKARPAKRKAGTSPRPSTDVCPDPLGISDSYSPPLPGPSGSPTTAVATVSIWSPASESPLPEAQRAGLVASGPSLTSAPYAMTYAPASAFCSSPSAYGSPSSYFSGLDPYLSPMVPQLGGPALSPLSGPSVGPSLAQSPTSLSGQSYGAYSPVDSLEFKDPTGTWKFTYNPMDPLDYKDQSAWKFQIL
ETV1, sequence (P50549 whole entry): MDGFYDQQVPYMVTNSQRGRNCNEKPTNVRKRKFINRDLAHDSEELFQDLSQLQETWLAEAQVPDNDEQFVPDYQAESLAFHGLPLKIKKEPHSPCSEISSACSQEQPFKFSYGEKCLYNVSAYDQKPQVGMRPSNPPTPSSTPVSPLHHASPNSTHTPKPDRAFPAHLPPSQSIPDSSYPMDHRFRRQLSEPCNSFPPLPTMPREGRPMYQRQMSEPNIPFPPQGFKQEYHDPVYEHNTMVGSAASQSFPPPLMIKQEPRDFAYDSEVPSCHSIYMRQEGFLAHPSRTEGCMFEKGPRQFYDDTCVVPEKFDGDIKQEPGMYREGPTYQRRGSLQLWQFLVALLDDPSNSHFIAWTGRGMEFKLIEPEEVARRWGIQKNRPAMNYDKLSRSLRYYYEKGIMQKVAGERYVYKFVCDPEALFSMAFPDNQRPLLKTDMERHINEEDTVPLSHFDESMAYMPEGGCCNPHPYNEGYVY
ETV5, sequence (P41161 whole entry): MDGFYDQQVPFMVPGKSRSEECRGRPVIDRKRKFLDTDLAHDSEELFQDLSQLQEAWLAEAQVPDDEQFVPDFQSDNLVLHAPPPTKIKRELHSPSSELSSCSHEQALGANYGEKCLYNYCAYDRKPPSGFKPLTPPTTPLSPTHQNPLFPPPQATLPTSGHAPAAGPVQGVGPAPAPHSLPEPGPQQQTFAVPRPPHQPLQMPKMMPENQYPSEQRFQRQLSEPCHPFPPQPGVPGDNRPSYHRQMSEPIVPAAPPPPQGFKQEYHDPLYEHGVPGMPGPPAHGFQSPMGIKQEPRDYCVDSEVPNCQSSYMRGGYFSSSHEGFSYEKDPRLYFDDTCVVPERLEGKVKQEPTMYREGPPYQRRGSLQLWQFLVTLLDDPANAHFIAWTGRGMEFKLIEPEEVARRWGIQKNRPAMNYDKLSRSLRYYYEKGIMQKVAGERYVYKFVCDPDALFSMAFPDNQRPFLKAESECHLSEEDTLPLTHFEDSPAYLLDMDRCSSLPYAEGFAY
ELF4, sequence (Q99607 whole entry): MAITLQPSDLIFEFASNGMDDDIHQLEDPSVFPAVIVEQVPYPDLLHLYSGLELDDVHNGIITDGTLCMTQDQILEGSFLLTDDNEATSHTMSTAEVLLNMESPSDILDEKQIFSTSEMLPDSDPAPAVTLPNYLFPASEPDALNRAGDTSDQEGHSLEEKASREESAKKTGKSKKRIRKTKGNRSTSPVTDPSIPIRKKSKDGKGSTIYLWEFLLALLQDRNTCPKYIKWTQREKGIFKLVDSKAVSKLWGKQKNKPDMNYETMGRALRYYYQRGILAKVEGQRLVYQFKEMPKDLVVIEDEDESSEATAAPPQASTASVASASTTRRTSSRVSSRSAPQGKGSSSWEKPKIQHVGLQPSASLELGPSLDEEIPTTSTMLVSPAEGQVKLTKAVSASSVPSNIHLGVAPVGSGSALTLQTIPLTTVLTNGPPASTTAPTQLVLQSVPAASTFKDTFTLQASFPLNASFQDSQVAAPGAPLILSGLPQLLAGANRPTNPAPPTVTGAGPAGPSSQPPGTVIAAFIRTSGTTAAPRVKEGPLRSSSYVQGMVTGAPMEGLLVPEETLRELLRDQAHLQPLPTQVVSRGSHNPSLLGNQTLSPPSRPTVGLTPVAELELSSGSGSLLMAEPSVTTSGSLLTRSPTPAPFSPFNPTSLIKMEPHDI
HSF1, sequence (Q00613 whole entry): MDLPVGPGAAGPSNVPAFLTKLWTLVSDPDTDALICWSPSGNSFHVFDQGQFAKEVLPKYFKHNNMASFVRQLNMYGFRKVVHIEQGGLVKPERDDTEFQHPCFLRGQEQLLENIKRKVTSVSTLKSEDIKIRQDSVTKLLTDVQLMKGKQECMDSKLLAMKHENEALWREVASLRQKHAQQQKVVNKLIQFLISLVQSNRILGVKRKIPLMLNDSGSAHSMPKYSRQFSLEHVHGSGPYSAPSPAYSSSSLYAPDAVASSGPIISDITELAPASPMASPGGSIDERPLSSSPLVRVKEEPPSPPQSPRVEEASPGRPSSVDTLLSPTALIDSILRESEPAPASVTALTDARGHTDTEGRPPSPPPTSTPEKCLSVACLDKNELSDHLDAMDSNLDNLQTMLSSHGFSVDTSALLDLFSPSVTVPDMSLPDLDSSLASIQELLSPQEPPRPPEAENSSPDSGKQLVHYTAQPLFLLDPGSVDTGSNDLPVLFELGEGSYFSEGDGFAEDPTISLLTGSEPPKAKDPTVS

Question: For ATCTAC, which binding signal (FEV) is on record?
Answer: 1.33 fold enrichment (6-mer frequency, TF over GST control)

Question: What about the binding signal (ETV5) of the same sequence?
Answer: 1.25 fold enrichment (6-mer frequency, TF over GST control)

Question: What about the binding signal (HSF1) of the same sequence?
Answer: 1.43 fold enrichment (6-mer frequency, TF over GST control)

Question: What about the binding signal (SPIC) of the same sequence?
Answer: 1.34 fold enrichment (6-mer frequency, TF over GST control)

Question: And the binding signal (ELF4)?
Answer: 1.27 fold enrichment (6-mer frequency, TF over GST control)

Question: What about the binding signal (ELK4) of the same sequence?
Answer: 1.11 fold enrichment (6-mer frequency, TF over GST control)

Question: And the binding signal (ETV2)?
Answer: 1.29 fold enrichment (6-mer frequency, TF over GST control)

Question: And the binding signal (ELF3)?
Answer: 1.33 fold enrichment (6-mer frequency, TF over GST control)

Question: And the binding signal (CRX)?
Answer: 1.5 fold enrichment (6-mer frequency, TF over GST control)

Question: What about the binding signal (ETV1) of the same sequence?
Answer: 1.26 fold enrichment (6-mer frequency, TF over GST control)

Question: And the binding signal (ERF)?
Answer: 1.44 fold enrichment (6-mer frequency, TF over GST control)

Question: And the binding signal (ETV3L)?
Answer: 1.36 fold enrichment (6-mer frequency, TF over GST control)

Question: What about the binding signal (ETS2) of the same sequence?
Answer: 1.32 fold enrichment (6-mer frequency, TF over GST control)

Question: What about the binding signal (SPDEF) of the same sequence?
Answer: 1.24 fold enrichment (6-mer frequency, TF over GST control)

Question: And the binding signal (ETV7)?
Answer: 1.21 fold enrichment (6-mer frequency, TF over GST control)

Question: And the binding signal (ELF5)?
Answer: 1.3 fold enrichment (6-mer frequency, TF over GST control)

Question: And the binding signal (ETV3)?
Answer: 1.2 fold enrichment (6-mer frequency, TF over GST control)

Question: And the binding signal (ETV6)?
Answer: 1.29 fold enrichment (6-mer frequency, TF over GST control)
